# Assay results reported in the supplement of paper PMC12067093, “Discovery and optimisation of a covalent ligand for TRIM25 and its application to targeted protein ubiquitination” (Chemical Science, 2025).
# The full data set covers some 21,000 targets. This sample favours those with the largest changes.
# Target: PKN2_Q16513_118_LQELNAHIVVSDPEDITDCPR (UniProt Q16513)
# Experiment: probe-labelled cysteine peptide fold change vs DMSO (competition) (log2 fold change); higher = less target engagement (more negative = stronger competition)
# Conditions: THP-1, incubation time: 4 h
# 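Also: competitive profiling in live THP-1 cells: cysteine peptides tagged with an iodoacetamide desthiobiotin (IA-DTB) probe, intensity after compound treatment relative to DMSO-treated cells.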
# UniProt Q16513, sequence (Q16513 whole entry, looked up): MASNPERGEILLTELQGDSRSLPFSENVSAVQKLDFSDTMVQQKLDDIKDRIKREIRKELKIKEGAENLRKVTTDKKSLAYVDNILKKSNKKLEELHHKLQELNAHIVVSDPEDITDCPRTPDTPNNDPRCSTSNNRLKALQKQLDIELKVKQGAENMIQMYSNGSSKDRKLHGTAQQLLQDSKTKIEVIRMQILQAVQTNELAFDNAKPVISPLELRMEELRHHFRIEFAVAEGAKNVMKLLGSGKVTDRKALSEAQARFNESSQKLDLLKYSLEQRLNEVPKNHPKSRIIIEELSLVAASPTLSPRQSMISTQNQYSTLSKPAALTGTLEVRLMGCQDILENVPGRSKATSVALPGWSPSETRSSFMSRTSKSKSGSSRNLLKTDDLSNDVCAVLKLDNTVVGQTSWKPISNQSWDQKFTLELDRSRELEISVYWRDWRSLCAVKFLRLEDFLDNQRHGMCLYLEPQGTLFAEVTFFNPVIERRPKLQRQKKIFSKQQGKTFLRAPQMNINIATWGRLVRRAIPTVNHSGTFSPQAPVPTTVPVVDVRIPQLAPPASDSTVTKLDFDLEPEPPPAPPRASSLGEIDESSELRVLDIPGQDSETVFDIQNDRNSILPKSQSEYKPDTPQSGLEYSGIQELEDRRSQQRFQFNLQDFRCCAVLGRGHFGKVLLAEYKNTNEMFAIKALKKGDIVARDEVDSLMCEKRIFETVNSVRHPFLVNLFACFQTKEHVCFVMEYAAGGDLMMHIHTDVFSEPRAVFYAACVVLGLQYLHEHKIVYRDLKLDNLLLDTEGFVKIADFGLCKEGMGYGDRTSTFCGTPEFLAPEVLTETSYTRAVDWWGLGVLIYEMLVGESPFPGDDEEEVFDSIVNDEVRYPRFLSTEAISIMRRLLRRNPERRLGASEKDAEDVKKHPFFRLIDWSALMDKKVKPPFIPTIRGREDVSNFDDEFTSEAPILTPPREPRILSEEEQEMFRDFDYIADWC
smiles,measurement,setting,value
Cc1cc(C(=O)N2CCCN(C(=O)CCl)CC2)ccc1-c1ccccc1 [compound 10],probe-labelled cysteine peptide fold change,10 µM,-0.00661
same,probe-labelled cysteine peptide fold change,50 µM,0.269
